The values below come from PubChem BioAssay AID588405 (Sanford-Burnham Center for Chemical Genomics, 2011).

For orientation: inhibition means the relative decrease from the control value, in per cent.

Among all 360,000 compounds or so, about 6,200 (1.7%) were called active. This excerpt belongs to a sample that is enriched for actives. Values without a mark were called inactive.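 Rule for the calls: active = inhibition of at least 50% at 20 µM; inactive = the rest.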

The experiment is described as follows: Peg3 promoter-driven luciferase inhibitors, primary screen, cell-based, HeLa, luciferase luminescence (AID 588405). The conditions noted are these: HeLa PEG-Prom luciferase reporter, overnight, at 20 µM, stronger effect = higher value. On the technique in general: A reporter such as luciferase makes a cellular process visible.
Regarding `CS(=O)(=O)c1cccc(-c2ccc3nncn3c2)c1`, the inhibition was -2.9%.
In the case of `COc1cccc(CNc2nc(NCc3ccccc3OC)nc3ccsc23)c1`, the inhibition is 30.7%.
The same measure for `CCCOc1ccc(/C=N/NC(=O)C2CC2)c(OCCC)c1`: -4.16%.
On to `COc1ccc(C(=O)Nc2ccccc2C(=O)N/N=C/c2ccc(O)c(OC)c2)cc1`, for which the inhibition is 83.7% (active).
Consider `O=S(=O)(Nc1cccc(-n2cnnn2)c1)c1cnc(Cl)c(Cl)c1`, for which the inhibition was 3.56%.
The value for `Cc1coc2c1c(C)cc1oc(=O)c(CC(=O)NCC(=O)N[C@H](C(=O)O)C(C)C)c(C)c12` was -3.37%; that for `Cc1sc2ccccc2c1CNC[C@H]1O[C@@H](n2ccc(=O)[nH]c2=O)[C@H](O)[C@@H]1O` was -4.81%.
The value for `COc1ccc(Cl)cc1N(CC(=O)N/N=C/c1ccc(OCC(N)=O)cc1)S(C)(=O)=O` was -7.79%.
The value for `CN(Cc1ccccc1)CC(O)COc1ccc(CNCc2cc3ccccc3s2)cc1` (centres undefined) was 50.3% (active).
On to `CC(=O)Nc1cc(-c2ccccc2F)cn2c(-c3cccc(C(F)(F)F)c3)cnc12`, for which the inhibition was 25%.
The same measure for `S=C(c1ccc(-c2ccccc2)o1)N1CCCCC1`: -230%; for `COC(=O)c1ccc2nc(C3CCCCC3)c(Cc3cccc(F)c3)n2c1`: -20.6%.
The same measure for `Cc1cc2oc3ccc(NCCC4CCCN4C)cc3c(=O)c2cc1C` (centres undefined): 103% (active); for `CCCCc1ccc(S(=O)(=O)NC(=O)C2(C)CCN2C(=O)c2ccccc2)cc1` (centres undefined): 0.57%.
The value for `O=S(=O)(c1ccc2c(c1)OCCO2)N1CCc2ccccc21` was 25.9%; that for `O=C(CCN1C(=O)[C@@H]2Cc3ccccc3CN2C1=O)NCc1ccccc1` was 4.93%.
With `O=C(CSc1nnc(COc2ccc(Cl)cc2)n1Cc1ccco1)N1CCNC1=O`, the inhibition was 6.82%.
The value for `O=C(NN=Cc1ccc2c(c1)CCC2)c1ccccc1O` was -215%; that for `CSCC[C@H](NC(=O)CCCn1nnc2ccccc2c1=O)C(=O)O` was 4.76%.
Turning to `CC(NC(=O)C(C)(C)C)C(c1cccs1)N1CCN(Cc2ccccc2)CC1` (centres undefined), the inhibition was 3.48%.
The value for `Clc1ccc(-c2cc(C3CCNCC3)[nH]n2)c(Cl)c1` was 58.7% (active); that for `COc1cc(CN2CCNC(=O)C2CC(=O)NCCc2ncccc2C)cc(OC)c1` (centres undefined) was -16.1%.
On to `CN(C)S(=O)(=O)N1CCN(c2ccc([N+](=O)[O-])cc2)CC1`, for which the inhibition was 14.5%.
Turning to `Cc1nccn1-c1ccc(NC(=O)[C@H]2O[C@@H](n3cnc4c(N)ncnc43)[C@H](O)[C@@H]2O)cc1`, the inhibition was 7.92%.
The value for `CCOC(=O)C1=C(CN2CCc3ccccc32)NC(=O)NC1c1ccc(Cl)cc1` (centres undefined) was 61.5% (active); that for `CCc1nc2c(OCCC3CCCCC3)cccn2c1N(C)C(=O)c1ccco1` was 5.45%.
The same measure for `CN(c1ccccc1)S(=O)(=O)c1cc(C(=O)Nc2nc3ccccc3[nH]2)ccc1Cl`: 5.63%.
The same measure for `CCOc1ccc2[nH]c(=O)c(CN(CCCO)S(=O)(=O)c3ccc(F)cc3)cc2c1`: 12.7%.
As for `COc1ccc(CCNC(=O)Nc2ccc3c(c2)c(=O)n(C)n3C)cc1OC`, the inhibition is -7.49%.
Regarding `O=C(CNC(c1ccccc1)c1ccccc1)Nc1ccc(F)cc1`, the inhibition is 6.17%.
The same measure for `O=S(=O)(c1ccccc1)N1CCC(c2ccccc2)CC1`: 6.2%.
The value for `COc1ccc(-c2oc3ncnc(NCCCO)c3c2-c2ccc(OC)cc2)cc1` was 56.5% (active); that for `O=[N+]([O-])/C=C/c1ccc2c(ccn2Cc2ccccc2)c1` was 107% (active).
The value for `CCCN(CCC)CCNC(=O)c1cc2c(C)nc3ccccc3c2o1` was 18.8%; that for `COc1cccc(CN(C)C(=O)CC[C@H]2O[C@@H](n3cnc4c(NC(=O)c5ccccc5)ncnc43)[C@H](O)[C@@H]2O)c1` was 4.1%.
`CC(=O)Nc1cccc(-c2cc3nc(NCc4cccnc4)n(C)c(=O)c3s2)c1`: the inhibition is -27.3%.
With `CCOC(=O)N1CCN(C(=O)c2nn(-c3ccc(C)cc3)c(=O)c3c2c2ccccc2n3C)CC1`, the inhibition is 58.2% (active).
The value for `Cc1ccc(C(O)c2ncc(-c3ccccc3F)[nH]2)cc1F` (centres undefined) was -67.5%; that for `CCCNC(=O)c1cc(C2CCCCN2S(=O)(=O)c2cn(C)cn2)on1` (centres undefined) was -3.04%.
On to `COC(=O)c1ccc(/C=C2/C(=O)Oc3ccccc32)cc1`, for which the inhibition was 11.1%.
As for `Cc1ccc(NC(=O)Nc2cc(-c3ccccc3)nn2C)cc1Cl`, the inhibition is 4.66%.
`Cc1cn([C@H]2C[C@H](O)[C@@H](/C=C/C(=O)NCCCc3ccccc3)O2)c(=O)[nH]c1=O`: the inhibition was 9.64%.
Turning to `CC(C)(C)OC(=O)C[C@H]1C/C=C\C[C@@H](CC(=O)N[C@H](CO)Cc2ccccc2)C(=O)NC[C@@H](c2ccccc2)OC1=O`, the inhibition was -1.52%.
For the compound `CCOc1ccc2nc(Cl)c(C3CC(c4ccccc4)=NN3C(=O)c3cccs3)cc2c1` (centres undefined), the inhibition was 55.1% (active).
For the compound `O=C1/C(=C/c2ccc(F)cc2)SC(=S)N1CCCC(=O)N1CCCCC1CCO` (centres undefined), the inhibition is 58.3% (active).
The same measure for `CCCNC(=O)C1(C)CCCN(C(=O)c2oc3ccccc3c2C)C1` (centres undefined): -3.03%.
The same measure for `CN(C)CCN(C(=O)C1=COCCO1)c1nc2ccc(Cl)cc2s1`: -91.5%; for `CCn1c(CC(=O)Nc2ccc(C)cc2)nnc1SCC(=O)Nc1nc(C)cs1`: -10.4%; for `CCCCCCCCCCOC(=O)Cn1c(COc2cccc(OC)c2)[n+](C)c2ccccc21`: 102% (active).
The same measure for `O=C1NC[C@H](Cc2ccc(O)cc2)N(C[C@H]2CCCN2C[C@H](Cc2ccccc2)N2C[C@H](Cc3ccccc3)N(CCc3ccccc3)C(=O)C2=O)C1=O`: -4.33%; for `COc1ccc(C(C#N)=C2C=CC(=NO)c3ccccc32)cc1`: -114%; for `COc1ccccc1OCC(=O)OCn1c(SC)nnc(C)c1=O`: 14.2%.
In the case of `Cc1ccc(OCC(=O)c2cc(C)n(Cc3ccco3)c2C)c([N+](=O)[O-])n1`, the inhibition was 55.6% (active).
The value for `O=C(Nc1cccc2ccccc12)c1onc2c1CCCC2` was -211%.
